This note sets out measurements from PubChem BioAssay AID2685 (National Center for Advancing Translational Sciences (NCATS), 2010).

Among all 320,000 compounds or so, about 2,100 (0.66%) were called active. Another 53% or so got no clear call; they are omitted. Calls follow the shape of the dose curve; as a rule, active = well fitted inhibition curve with a large enough effect in the signal ratio, with a control signal flat (not every such curve was filed as active); inconclusive = small, poorly fitted or top-dose-only effect, or effect the other way, or a change in a side signal; inactive = flat fitted curve, though single readings scatter; the % refers to the signal ratio. What follows is part of a selection rich in actives, with near analogues and random picks from the rest.
Potency is read from the fitted curve at half-maximal effect.

The nature of this assay: qHTS Assay for Lipid Storage Modulators in Drosophila S3 Cells.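 As to cell number change: cells counted by Cell Tracker Red CMTPX staining in the red channel.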 As to lipid storage change, negative = inhibition: % is scaled to controls: 0 for no effect and ±100 for the full control effect. The note with it: BODIPY lipid droplet fluorescence, 18-24 h, cells fed with added oleic acid; cell number change: measured here: cell count max response; series mostly up to 46.1 µM; lipid storage change, negative = inhibition: at the top concentration. The method, boiled down: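 Drosophila S3 cells loaded with oleic acid (400 uM, as added) and compounds at several concentrations; lipid droplets imaged by 488-nm laser-scanning cytometry, 500–530 nm intensity and object ratio to cell channel. Percent activity normalized to 20 uM Triacsin C.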
Consider `O=C(Nc1cccc(S(=O)(=O)N2CCCCC2)c1)c1ccccn1`, for which the “lipid storage change, negative = inhibition” value was 0.112% (inactive) and the cell number change is 20.1%.

As for `COC(=O)CN(c1cccc(F)c1)S(C)(=O)=O`, the outcome was inactive.

Consider `COc1ccc2nc(NC(=O)c3ccco3)sc2c1`, for which the “lipid storage change, negative = inhibition” value was -16.9% (inactive) and the cell number change is 9.21%.

As for `Nc1nnc(SCC(=O)Nc2ccc(Cl)c(C(=O)O)c2)s1`, the “lipid storage change, negative = inhibition” value is -24.1% (inactive) and the cell number change was -0.289%.

As for `CCOC(=O)C1CCCN(C(=O)c2cc3ncc(Br)cn3n2)C1` (stereo not drawn), the result was inactive and the cell number change is 5.95%.

Turning to `Cc1ccc(S(=O)(=O)NNC2=NS(=O)(=O)c3ccccc32)c(C)c1`, the “lipid storage change, negative = inhibition” value was 6.11% (inactive) and the cell number change turned out to be -0.377%.

Regarding `COc1ccc(N2C(=O)Cc3ccccc3C2=O)cc1`, the “lipid storage change, negative = inhibition” value was 7.06% (inactive) and the cell number change was 10.9%.

For `CCCS(=O)(=O)N1CCCC(C(=O)Oc2ccc(Cl)cc2)C1` (stereo not drawn), the “lipid storage change, negative = inhibition” value is 4.15% (inactive) and the cell number change was 14%.

Consider `O=C(Cc1ccccc1)NCC(=O)N/N=C/c1cccs1`, for which the “lipid storage change, negative = inhibition” value was 7.5% (inactive).

In the case of `CN1c2ccccc2C(O)=C(C(=O)Nc2ccccc2)S1(=O)=O`, the “lipid storage change, negative = inhibition” value is 15.4% (inactive).

As for `O=C(COC(=O)c1cccc(S(=O)(=O)N2CCOCC2)c1)Nc1ccc(Cl)cn1`, the “lipid storage change, negative = inhibition” value was 23.1% (inactive) and the cell number change turned out to be -3.5%.

Turning to `CN(Cc1cccc(F)c1)C(=O)c1cc(S(=O)(=O)N2CCOCC2)ccc1N1CCCC1`, the call was inactive and the cell number change is -6.74%.

For `Fc1cccc(CCN2CCNC[C@H]2Cc2cccc3ccccc23)c1`, the Potency is 14.6 µM (active).

`CNc1ccccc1C(C)(C)c1cc(-c2cccc(Br)c2)no1`: the Potency was 1.46 µM (active) and the cell number change came to -5.11%.

For `CCC(C)(C)NC(=O)C(c1ccc(F)cc1)N(CCOC)C(=O)CCC(=O)Nc1nccs1` (stereo not drawn), the Potency was 14.6 µM (active) and the cell number change was 3.04%.

On to `COc1ccc(S(=O)(=O)N(C(=O)c2ccncc2)c2ccc(OC(=O)c3ccncc3)cc2)cc1`, for which the “lipid storage change, negative = inhibition” value was 2.27% (inactive) and the cell number change was -3.33%.

Regarding `CC(C)Oc1ccc(C(=O)Nc2ccc3c(c2)n(C)c(=O)n3C)cc1`, the Potency was 18.4 µM (active) and the cell number change is -24.3%.

On to `Cc1nc2cc(NC(=O)Nc3cccc4ccccc34)ccc2n1C`, for which the outcome was inactive and the cell number change came to 19.9%.

Turning to `CCOc1cc2[nH]c(=O)n(CCc3ccc(OC)c(OC)c3)c(=O)c2cc1OCC`, the “lipid storage change, negative = inhibition” value was 10.7% (inactive) and the cell number change was 0.389%.

Take `CC1(C)CC(=O)C2=C(C1)N=C1SCCC(=O)N1C2c1ccccc1` (stereo not drawn): the “lipid storage change, negative = inhibition” value was 18.4% (inactive) and the cell number change is 9.02%.

Take `C/C=C/c1ccc(OCCn2nnc3ccccc32)c(OC)c1`: the “lipid storage change, negative = inhibition” value is -26% (inactive) and the cell number change was 1.4%.

For the compound `COCC(C)N1CCC(n2nccc2NC(=O)c2ccc3c(c2)OCO3)CC1` (stereo not drawn), the “lipid storage change, negative = inhibition” value is 17.5% (inactive) and the cell number change worked out at 11.7%.

As for `Cc1ccccc1NC(=O)COC(=O)c1ccc(S(C)(=O)=O)c([N+](=O)[O-])c1`, the Potency is 25.9 µM (active) and the cell number change was -15.7%.

As to `COc1ccccc1C(=O)COC(=O)c1ccc(Cl)nc1`, the “lipid storage change, negative = inhibition” value was 2.34% (inactive) and the cell number change is -5.19%.

As to `COC(=O)c1cc(-c2ccc(Br)cc2)c2c(=O)n(C)c(=O)n(C)c2n1`, the Potency is 20.6 µM (active) and the cell number change was -16.2%.

For `Cc1ccc(NC(=O)CSc2nc(N)cc(=O)[nH]2)cc1Cl`, the “lipid storage change, negative = inhibition” value was -14.5% (inactive) and the cell number change was determined as 22%.

Regarding `CCCCNCC1C(Oc2ccc(Cl)cc2)C(=O)N1c1ccccc1C` (stereo not drawn), the compound was called inactive.

For `COc1ccc(Cl)cc1NC(=O)COC(=O)CCNC(C)=O`, the “lipid storage change, negative = inhibition” value was 11.9% (inactive) and the cell number change was 0.288%.

For the compound `O=C(O)c1ccccc1C(=O)N1CC=C(c2ccccc2)CC1`, the “lipid storage change, negative = inhibition” value is -0.597% (inactive) and the cell number change was 1.73%.

On to `Cc1cc(SCC(=O)Nc2cccc(S(N)(=O)=O)c2)c(C)cc1Br`, for which the “lipid storage change, negative = inhibition” value was -2.43% (inactive) and the cell number change was 15.2%.

Regarding `O=c1[nH]c2ccccc2nc1/C=C(\O)C(F)F`, the “lipid storage change, negative = inhibition” value was 9.85% (inactive) and the cell number change is 13.5%.

On to `CCc1nc(SCC(=O)Nc2ccccc2)c2c(=O)n(C)c(=O)n(C)c2n1`, for which the Potency is 7.31 µM (active) and the cell number change is -27.3%.

Consider `COC(=O)c1c(NC(=O)c2ccoc2C)sc(C)c1C`, for which the “lipid storage change, negative = inhibition” value is 28.5% (inactive) and the cell number change is 20.9%.

With `OCCC1CN(Cc2nc3c(s2)CCCC3)CCN1Cc1ccccc1` (stereo not drawn), the “lipid storage change, negative = inhibition” value is 8.62% (inactive) and the cell number change was 17.4%.

`C=CCN1c2ccccc2[C@]23C[C@@H](C(=O)OC)N=C2NC(C(=O)OC)=C(C(=O)OC)[C@H]13`: the “lipid storage change, negative = inhibition” value is 7.18% (inactive) and the cell number change was 33.7%.

On to `Cn1cc(-c2ccc(Cl)cc2)cc(C#N)c1=O`, for which the “lipid storage change, negative = inhibition” value is 4.19% (inactive).

For `CC(C)c1onc(C(=O)N2CCCCCC2)c1[N+](=O)[O-]`, the “lipid storage change, negative = inhibition” value is -5% (inactive) and the cell number change was found to be -15.8%.

As for `O=C(Nc1ccc(CN2CCOCC2)cc1)c1ccc(-c2cccc([N+](=O)[O-])c2)o1`, the Potency was 8.2 µM (active) and the cell number change was -29.5%.

With `CC(=O)Nc1ccc(NC(=O)CSc2ncnc3sc(C)c(C)c23)cc1`, the Potency was 13 µM (active) and the cell number change was 3.95%.

Consider `Cc1ccc(-c2nc(CSc3nc4ccccc4c(=O)n3C)cs2)cc1`, for which the “lipid storage change, negative = inhibition” value is -7.82% (inactive) and the cell number change turned out to be 13.2%.

`COc1ccc(Cl)cc1NS(=O)(=O)c1cccc(C(=O)NCC(c2ccco2)N(C)C)c1` (stereo not drawn): the outcome is “inactive [at 0.369 µM]”.

With `Cc1ccc(OCC(=O)NCCCNC(=O)c2ccncc2)cc1`, the compound was called inactive and the cell number change is 0.901%.

Regarding `CCOC(=O)c1cc(-c2ccccc2)nn1Cc1cc(C)no1`, the “lipid storage change, negative = inhibition” value was -32.4% (inactive) and the cell number change turned out to be -24%.

Take `CCC(CC)NC(=O)COC(=O)c1ccc2c(c1)C(=O)N(Cc1ccco1)C2=O`: the “lipid storage change, negative = inhibition” value was -29.9% (inactive) and the cell number change was -0.427%.

For the compound `COc1cc(C(=O)Nc2cc(-c3cn4cccnc4n3)ccc2C)cc(OC)c1OC`, the “lipid storage change, negative = inhibition” value was 9.88% (inactive) and the cell number change was -3.97%.

As for `CC(=O)Nc1ccc(S(=O)(=O)N(C)CC(=O)OCC(=O)N2CCc3ccccc32)cc1`, the Potency is 20.6 µM (active) and the cell number change amounted to -7.07%.

For `O=C(O)c1ccc(CNC(=O)c2ccc(S(=O)(=O)N3CCCCC3)cc2)cc1`, the “lipid storage change, negative = inhibition” value was 18.3% (inactive) and the cell number change turned out to be -13.8%.

Consider `COc1cc2ccccc2cc1C(=O)NC(=S)Nc1cc(C(=O)O)ccc1C`, for which the “lipid storage change, negative = inhibition” value is -1.68% (inactive) and the cell number change turned out to be -26.2%.

Turning to `CCCCNc1c(-c2cccc(SC3CCCCC3)c2)nc2ccc(Cl)cn12`, the “lipid storage change, negative = inhibition” value was 2.09% (inactive) and the cell number change amounted to 5.29%.

In the case of `O=C(Nc1ccc(S(=O)(=O)N2CCCCCC2)cc1)c1ccco1`, the compound was called inactive.

`CCOC(=O)c1c(SCC(=O)Nc2nc(C)cs2)nc(=O)[nH]c1C`: the Potency is 13 µM (active) and the cell number change was 11.9%.

For `Cn1c(=O)c(/C=C/c2ccc(F)cc2)nc2ccccc21`, the “lipid storage change, negative = inhibition” value is -6.81% (inactive) and the cell number change was -1.08%.

Consider `C[C@H](NC(=O)c1nc[nH]c1C(=O)N[C@@H](Cc1ccccc1)C(=O)OC(C)(C)C)C(=O)OC(C)(C)C`, for which the “lipid storage change, negative = inhibition” value is 16% (inactive) and the cell number change is 1.8%.
